Data reported in PubChem BioAssay (EPA / NIEHS).
The source made the active and inactive calls. Rule for the calls: active = hit-call score of the fitted dose curve at least 0.9, where 1 is the maximum; inactive = score below 0.9.

What follows are compounds tested on Interferon-inducible T-cell alpha chemoattractant (ITAC), CXCL11 (gene 6373) (assay: BSK_BE3C_ITAC: BioMAP Diversity Plus: BE3C Assay for Interferon-inducible T-cell alpha chemoattractant (ITAC) Biomarker Activity (AID 2284279)). Conditions: primary human bronchial epithelial cells.
Experimental: BSK_BE3C is a cell-based, multiplexed-readout assay that uses bronchial epithelial cell, a human lung primary cell, with measurements taken at 24 hours after chemical dosing in a 96-well plate.BSK_BE3C_ITAC is an assay component measured in the BSK_BE3C assay. It measures I-TAC antibody related to regulation of gene expression using ELISA technology.Data from the assay component BSK_BE3C_ITAC was analyzed at the endpoint, BSK_BE3C_ITAC, in the positive analysis fitting direction relative to DMSO as the negative control and baseline of activity. Using a type of binding reporter, gain or loss-of-signal activity can be used to understand protein changes. To generalize the intended target to other relatable targets, this assay endpoint is annotated to the 'cytokine' intended target family, where the subfamily is 'chemotactic factor'.
The levels of cell surface (or secreted, indicated by the prefix "s") biomarker endpoints were measured by ELISA. Overt cytotoxicity to cells in confluent adherent cultures (all systems other than the BT system) was assessed by measuring total protein levels using sulforhodamine B (SRB) staining in parallel cultures at the time of biomarker measurements, indicated as SRB endpoints. For proliferation assays for adherent cell types, individual cell types are cultured at sub-confluence and relative cell numbers quantified by SRB staining at time points optimized for each system (48 h: 3C and CASM3C systems; 72 h: BT and HDF3CGF systems; 96 h: SAg system). SRB was performed by staining cells with 0.1% SRB after fixation with 10% TCA and reading wells at 560 nm.Viability and proliferation of PBMC (T cells) was quantified by Alamar Blue reduction for the SAg and BT systems. For PBMC viability (referred to as PBMC Cytotoxicity within the assay endpoint names), cells were plated (75,000/well in a 96-well plate) and then chemical samples added for 1 h before addition of activators, SEB and TSST-1 (20 ng/mL final concentration each). Cells were incubated for 90 h. Then, Alamar Blue (20 uL/well) (Invitrogen, Cat DAL1100) was added for 6 h, and the plates were read with a fluorescence microplate reader at 546/580 nm (excitation/emission). For PBMC proliferation, cells were plated and activated as above but incubated for only 16 h prior to addition of Alamar Blue. Plates were read after 6 h.

outcome, inactive:
C[C@H]1C[C@@H]2[C@H]([C@@H](O)C[C@@]3(C)[C@H]2CC[C@]3(O)C(=O)CO)[C@@]2(C)C=CC(=O)C=C12, Nc1cc([N+](=O)[O-])ccc1O, Cc1cc(C2(c3cc(C)c(O)cc3C)OS(=O)(=O)c3ccccc32)c(C)cc1O, NCCNCCN, CC(=O)OCCC(C)CC(C)(C)C (configuration not stated), OC1OC[C@@H](O)[C@H](O)[C@H]1O (some centres not stated), CC[Si](OC(C)=O)(OC(C)=O)OC(C)=O, CCC(=O)OCc1ccccc1, COc1cc(C=O)ccc1OC(=O)C(C)C, CC(=O)[C@H]1CC[C@H]2[C@@H]3CC=C4C[C@@H](O)CC[C@]4(C)[C@H]3CC[C@]12C, OC[C@H]1O[C@H](O[C@]2(CCl)O[C@H](CCl)[C@@H](O)[C@@H]2O)[C@H](O)[C@@H](O)[C@H]1Cl, C=CCOC(=O)CCC1CCCCC1
